# Measured values reported in publication PMC7862700, “An all-to-all approach to the identification of sequence-specific readers for epigenetic DNA modifications on cytosine”.
# What was measured:
# Test in all cases: DAPPL (digital affinity profiling via proximity ligation, sequencing); 10 mM Tris-HCl pH 7.5, 50 mM NaCl, 1 mM DTT, 4% glycerol, room temperature, 30 min; GST-TFs on glutathione beads, 16-mer random dsDNA library, 0.1% formaldehyde crosslink after washing; high values mean tight binding
# FEV = biological target: T1, FEV (Homo sapiens, UniProt Q99581 1-238); details: protein: recombinant; tags: N-terminal GST; dsDNA, one strand shown
# T1 sequence: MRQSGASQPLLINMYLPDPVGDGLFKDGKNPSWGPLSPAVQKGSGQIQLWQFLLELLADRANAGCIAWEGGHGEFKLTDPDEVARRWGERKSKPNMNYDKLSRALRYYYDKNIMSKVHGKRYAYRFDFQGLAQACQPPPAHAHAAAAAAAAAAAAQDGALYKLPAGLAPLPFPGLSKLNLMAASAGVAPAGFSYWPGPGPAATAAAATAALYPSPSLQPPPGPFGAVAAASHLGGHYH
# Method in brief: (§1)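 Pools were built from human transcription factors expressed in yeast as GST fusions, captured on glutathione beads and DNA-barcoded, along with a tag-only sample. Incubation with 200 nmole of a 16-mer random double-stranded DNA library lasted 30 min at room temperature in Tris/NaCl/DTT/glycerol buffer, and was followed by washing, 0.1% formaldehyde crosslinking, proximity ligation, PCR amplification and Illumina NextSeq500 sequencing. Binding signal is the quotient of each hexamer's read frequency for a factor and its frequency for the tag-only sample.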
# ETV5 = ETV5 (Homo sapiens, UniProt P41161 1-510); details: protein: recombinant; tags: N-terminal GST; dsDNA, one strand shown
# Method in brief: as §1
# HSF1 = HSF1 (Homo sapiens, UniProt Q00613 1-529); details: protein: recombinant; tags: N-terminal GST; chain copies: 3; dsDNA, one strand shown
# Method in brief: as §1
# SPIC = biological target: T2, SPIC (Homo sapiens, UniProt Q8N5J4 1-248); details: protein: recombinant; tags: N-terminal GST; dsDNA, one strand shown
# T2 sequence: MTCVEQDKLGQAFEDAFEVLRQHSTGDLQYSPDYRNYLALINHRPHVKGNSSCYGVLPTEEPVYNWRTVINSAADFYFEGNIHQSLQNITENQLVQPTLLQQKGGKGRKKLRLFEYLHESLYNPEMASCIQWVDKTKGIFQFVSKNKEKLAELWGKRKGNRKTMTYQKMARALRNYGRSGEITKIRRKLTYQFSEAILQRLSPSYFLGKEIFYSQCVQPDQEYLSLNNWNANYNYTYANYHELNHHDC
# Method in brief: as §1
# ELF4 = ELF4 (Homo sapiens, UniProt Q99607 1-663); details: protein: recombinant; tags: N-terminal GST; dsDNA, one strand shown
# Method in brief: as §1
# ELK4 = biological target: T3, ELK4 (Homo sapiens, UniProt P28324-2 1-405); details: protein: recombinant; tags: N-terminal GST; dsDNA, one strand shown
# T3 sequence: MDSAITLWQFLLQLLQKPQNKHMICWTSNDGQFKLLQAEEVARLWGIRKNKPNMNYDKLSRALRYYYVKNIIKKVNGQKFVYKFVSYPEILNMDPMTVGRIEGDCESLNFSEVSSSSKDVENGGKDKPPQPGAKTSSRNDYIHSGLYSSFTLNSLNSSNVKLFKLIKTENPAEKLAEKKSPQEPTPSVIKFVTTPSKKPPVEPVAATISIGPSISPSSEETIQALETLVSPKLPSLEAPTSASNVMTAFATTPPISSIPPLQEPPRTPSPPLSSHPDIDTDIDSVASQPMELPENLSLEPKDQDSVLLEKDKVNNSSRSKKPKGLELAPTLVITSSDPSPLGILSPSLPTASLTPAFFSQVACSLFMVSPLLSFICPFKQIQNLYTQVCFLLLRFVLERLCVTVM
# Method in brief: as §1
# ETV2 = biological target: T4, ETV2 (Homo sapiens, UniProt O00321 1-342); details: protein: recombinant; tags: N-terminal GST; dsDNA, one strand shown
# T4 sequence: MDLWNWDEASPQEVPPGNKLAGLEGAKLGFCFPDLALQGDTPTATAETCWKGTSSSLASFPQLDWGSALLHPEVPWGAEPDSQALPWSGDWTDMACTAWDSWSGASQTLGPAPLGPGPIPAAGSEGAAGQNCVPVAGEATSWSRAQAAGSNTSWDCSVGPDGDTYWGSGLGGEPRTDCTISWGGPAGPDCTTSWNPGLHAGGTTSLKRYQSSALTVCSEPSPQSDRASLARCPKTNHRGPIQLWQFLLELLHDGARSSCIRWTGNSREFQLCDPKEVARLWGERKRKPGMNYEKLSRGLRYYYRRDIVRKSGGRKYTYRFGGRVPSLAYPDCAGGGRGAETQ
# Method in brief: as §1
# ELF3 = biological target: T5, ELF3 (Homo sapiens, UniProt P78545 1-371); details: protein: recombinant; tags: N-terminal GST; dsDNA, one strand shown
# T5 sequence: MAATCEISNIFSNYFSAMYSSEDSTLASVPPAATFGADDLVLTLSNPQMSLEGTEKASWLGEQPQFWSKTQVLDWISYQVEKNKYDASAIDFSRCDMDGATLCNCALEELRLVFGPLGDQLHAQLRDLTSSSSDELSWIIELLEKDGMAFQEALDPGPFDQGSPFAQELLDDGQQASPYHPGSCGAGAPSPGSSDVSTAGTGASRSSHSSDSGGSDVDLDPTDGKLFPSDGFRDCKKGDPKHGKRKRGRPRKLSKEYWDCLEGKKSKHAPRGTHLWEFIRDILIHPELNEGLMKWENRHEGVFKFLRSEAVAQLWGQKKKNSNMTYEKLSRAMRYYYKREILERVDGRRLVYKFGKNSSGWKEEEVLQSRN
# Method in brief: as §1
# CRX = CRX (Homo sapiens, UniProt O43186 1-299); details: protein: recombinant; tags: N-terminal GST; dsDNA, one strand shown
# Method in brief: as §1
# CRX, sequence (O43186 whole entry): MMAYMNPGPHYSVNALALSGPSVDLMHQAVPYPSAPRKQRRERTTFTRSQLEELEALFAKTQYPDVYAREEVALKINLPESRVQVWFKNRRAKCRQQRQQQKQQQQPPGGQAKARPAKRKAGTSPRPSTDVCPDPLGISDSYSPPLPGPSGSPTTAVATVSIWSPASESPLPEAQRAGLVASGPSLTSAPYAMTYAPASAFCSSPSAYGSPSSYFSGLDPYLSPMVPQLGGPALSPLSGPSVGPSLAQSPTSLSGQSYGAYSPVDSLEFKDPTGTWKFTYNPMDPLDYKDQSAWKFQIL
# ETV5, sequence (P41161 whole entry): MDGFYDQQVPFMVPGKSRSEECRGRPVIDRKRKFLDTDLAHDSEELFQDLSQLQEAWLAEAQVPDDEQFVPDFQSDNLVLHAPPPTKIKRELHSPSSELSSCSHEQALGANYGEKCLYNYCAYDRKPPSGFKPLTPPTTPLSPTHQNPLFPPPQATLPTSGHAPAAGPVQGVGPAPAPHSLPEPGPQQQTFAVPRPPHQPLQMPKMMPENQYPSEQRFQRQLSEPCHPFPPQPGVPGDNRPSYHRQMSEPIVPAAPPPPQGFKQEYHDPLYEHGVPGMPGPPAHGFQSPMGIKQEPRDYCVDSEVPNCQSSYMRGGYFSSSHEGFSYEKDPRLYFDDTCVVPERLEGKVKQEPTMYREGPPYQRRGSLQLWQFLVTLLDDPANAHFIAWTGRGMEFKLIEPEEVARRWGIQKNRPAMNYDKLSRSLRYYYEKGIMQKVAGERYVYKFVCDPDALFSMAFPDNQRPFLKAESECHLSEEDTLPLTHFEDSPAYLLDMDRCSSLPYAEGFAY
# HSF1, sequence (Q00613 whole entry): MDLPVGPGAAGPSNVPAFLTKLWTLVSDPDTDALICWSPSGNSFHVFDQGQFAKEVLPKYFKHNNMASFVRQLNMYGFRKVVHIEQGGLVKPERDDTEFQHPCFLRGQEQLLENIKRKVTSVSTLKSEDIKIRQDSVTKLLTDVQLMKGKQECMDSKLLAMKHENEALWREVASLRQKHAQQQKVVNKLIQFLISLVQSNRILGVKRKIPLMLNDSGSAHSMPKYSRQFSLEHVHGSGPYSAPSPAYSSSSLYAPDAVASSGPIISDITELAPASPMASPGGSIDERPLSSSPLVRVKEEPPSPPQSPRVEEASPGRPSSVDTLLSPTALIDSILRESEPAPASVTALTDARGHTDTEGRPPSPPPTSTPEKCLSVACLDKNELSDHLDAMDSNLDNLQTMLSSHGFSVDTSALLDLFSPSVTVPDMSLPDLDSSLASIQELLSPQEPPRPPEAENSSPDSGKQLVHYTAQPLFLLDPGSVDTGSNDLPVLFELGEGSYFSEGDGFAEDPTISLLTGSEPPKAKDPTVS
# ELF4, sequence (Q99607 whole entry): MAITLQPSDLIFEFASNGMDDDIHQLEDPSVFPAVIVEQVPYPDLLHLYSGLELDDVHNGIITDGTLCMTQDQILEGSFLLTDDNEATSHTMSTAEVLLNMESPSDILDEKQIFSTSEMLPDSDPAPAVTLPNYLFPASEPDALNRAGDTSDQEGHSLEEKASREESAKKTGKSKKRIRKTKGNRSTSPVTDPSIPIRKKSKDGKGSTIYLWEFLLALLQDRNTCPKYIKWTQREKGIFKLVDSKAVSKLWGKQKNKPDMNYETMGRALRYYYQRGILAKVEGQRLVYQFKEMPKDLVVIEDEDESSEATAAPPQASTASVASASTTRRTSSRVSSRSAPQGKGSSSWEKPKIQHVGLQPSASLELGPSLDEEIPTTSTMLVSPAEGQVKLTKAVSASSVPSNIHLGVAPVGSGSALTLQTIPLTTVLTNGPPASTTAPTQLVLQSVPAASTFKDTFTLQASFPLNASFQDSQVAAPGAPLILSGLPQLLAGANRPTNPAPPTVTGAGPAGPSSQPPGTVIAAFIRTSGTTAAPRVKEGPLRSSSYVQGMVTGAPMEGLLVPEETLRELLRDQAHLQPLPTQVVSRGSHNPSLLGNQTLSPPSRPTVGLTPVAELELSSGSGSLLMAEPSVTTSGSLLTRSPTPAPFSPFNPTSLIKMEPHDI
sequence,measurement,setting,value
GGCTTC,binding signal,FEV,"1.77 fold enrichment (6-mer frequency, TF over GST control)"
same,binding signal,ETV5,"1.69 fold enrichment (6-mer frequency, TF over GST control)"
same,binding signal,HSF1,"1.45 fold enrichment (6-mer frequency, TF over GST control)"
same,binding signal,SPIC,"1.6 fold enrichment (6-mer frequency, TF over GST control)"
same,binding signal,ELF4,"1.55 fold enrichment (6-mer frequency, TF over GST control)"
same,binding signal,ELK4,"1.44 fold enrichment (6-mer frequency, TF over GST control)"
same,binding signal,ETV2,"1.76 fold enrichment (6-mer frequency, TF over GST control)"
same,binding signal,ELF3,"1.64 fold enrichment (6-mer frequency, TF over GST control)"
same,binding signal,CRX,"1.25 fold enrichment (6-mer frequency, TF over GST control)"
